GIRK2 act = activators of human GIRK2 potassium channels | G protein-activated inward rectifier potassium channel 2 (Homo sapiens), P48051 | HEK293-GIRK2 thallium flux, Thallos fluorescence, MPD | calls only for hits at 25 µM | 0.05% of 63,000 active; call rule not given here
Target sequence (P48051 whole entry, looked up): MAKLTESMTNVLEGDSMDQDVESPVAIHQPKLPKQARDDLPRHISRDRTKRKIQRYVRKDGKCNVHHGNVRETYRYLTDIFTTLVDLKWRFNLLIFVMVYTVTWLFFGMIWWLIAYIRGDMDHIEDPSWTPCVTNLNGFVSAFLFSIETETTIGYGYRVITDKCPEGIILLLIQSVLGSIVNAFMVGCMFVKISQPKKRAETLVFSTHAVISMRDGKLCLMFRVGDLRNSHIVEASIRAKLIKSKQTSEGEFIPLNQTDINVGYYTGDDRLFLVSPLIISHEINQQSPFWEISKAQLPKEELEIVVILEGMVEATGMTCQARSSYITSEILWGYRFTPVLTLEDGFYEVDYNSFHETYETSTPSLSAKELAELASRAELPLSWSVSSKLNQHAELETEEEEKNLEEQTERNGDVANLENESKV
Of the large screens only hits and unclear results are named; the others gave an inactive call. This is one part of a sample in which hits are shown more often than they occur.

O=C(NCC(c1cccs1)N1CCOCC1)C(=O)Nc1ccccc1F (stereo unspecified)	GIRK2 act active
O=C(c1ccc[nH]c1=O)N1CCN(c2ccc(-c3noc(C(F)(F)F)n3)cn2)CC1	none
O=c1cc(-c2ccc(O)cc2)oc2c(C3OC(CO)C(O)C(O)C3O)c(O)c(C3OCC(O)C(O)C3O)c(O)c12 (stereo unspecified)	none
NC(=O)c1cc2c(=O)n3ccccc3nc2n1Cc1ccccc1	none
COC(=O)c1ccccc1NC(=O)c1nnn(-c2ccccc2)c1-c1ccccn1	none
O=C(Nc1cc2ccccc2oc1=O)c1cnn2c1OCCC2	none
COc1ccc(-c2c(C(F)(F)F)oc3cc(OCC(=O)OC(C)(C)C)ccc3c2=O)cc1	none
CSc1cccc(NC(=O)C(=O)NCC2(c3ccccc3)CCOCC2)c1	none
CCn1c(COc2ccc(Cl)c3cccnc23)nnc1SCC(N)=O	none
COC(=O)c1c(S(=O)(=O)N2CCN(c3cccc(Cl)c3)CC2)n[nH]c1C	GIRK2 act active
O=C(Cc1cccc2ccccc12)N1CCN(c2ccc(-c3ccc4c(c3)OCO4)nn2)CC1	none
COc1ccc2nc(-n3nc(C)cc3NC(=O)CN3C(=O)c4ccccc4C3=O)sc2c1	none
O=C(Nc1nc(C(=O)N2CCN(c3cccc(Cl)c3Cl)CC2)co1)c1ccccc1	none
O=C(NCCC1=CCCCC1)C1CCN(C(=O)NCc2cccs2)CC1	none
CC(C)(C)OC(=O)COc1ccc2c(=O)c(-c3ccccc3)c(C(F)(F)F)oc2c1	none
O=C(Cn1nc(-c2ccc(F)cc2)ccc1=O)Nc1cc(N2CCCC2)ncn1	none
Cn1c(C(F)(F)F)nn(CCNC(=O)Cn2c(=O)oc3ccccc32)c1=O	none
Cc1nc(C)c(C(=O)Nc2cnc(-n3nc(C)c(C)c3C)nc2)s1	none
Cn1nc(-c2ccc(F)cc2)cc1C(=O)NCc1nc2ccccc2[nH]1	none
Nc1nc(-c2ccc(F)cc2)c(-c2ccc3ncccc3n2)s1	none
COc1ccc(-c2noc(-c3nnn(-c4cc(Cl)ccc4OC)c3C)n2)cc1OC	none
Cc1nc(-c2ccc(F)cc2)sc1-c1cc(C(=O)N(C)Cc2ccccc2)n[nH]1	none
COc1nn(C)cc1C(=O)N1CCCC(c2nnc(-c3ccccc3F)s2)C1 (stereo unspecified)	none
Cc1csc(SCC2CCN(C(=O)c3ccc(S(=O)(=O)N(C)C)cc3)CC2)n1	none
CCn1c(=O)c2c(nc3n(-c4cc(OC)ccc4OC)c(-c4ccccc4)cn23)n(C)c1=O	GIRK2 act active
Fc1ccc(-c2n[nH]c(=S)s2)cc1	GIRK2 act active
Cc1cc(C(=O)Nc2nc(C(=O)N3CCN(C(=O)c4ccco4)CC3)co2)no1	none
Cc1ccc(S(=O)(=O)c2cnc(N3CCC(C(N)=O)CC3)nc2N)cc1	none
COc1ccc(NC(=O)c2sccc2S(=O)(=O)N2CCN(c3cccc(OC)c3)CC2)cc1	none
O=C(NCC(c1cccs1)N1CCOCC1)C(=O)Nc1ccc2c(c1)OCCO2 (stereo unspecified)	none
Cc1cn2c3c(=O)n(C)c(=O)n(C)c3nc2n1CCN1CCN(Cc2cccc(Cl)c2)CC1	none
O=C(Nc1nccs1)c1ccc(CSc2nc3ccccc3s2)cc1	none
Cc1ccc(NC(=O)Nc2cnc(N3CCN(C)CC3)nc2)c(Cl)c1	none
COc1coc(C(=O)Nc2ccc(C)c(Cl)c2)cc1=O	none
CSc1ccccc1NC(=O)C(=O)NCC1(c2ccccc2)CCOCC1	GIRK2 act active
CSc1ccccc1NC(=O)C(=O)NCC1(CO)CC1	none
O=C(Nc1cccc(Cl)c1F)c1nnn(-c2ccccc2)c1-c1ccccn1	GIRK2 act active
Cc1ccc(S(=O)(=O)N2CCCc3cc(NS(C)(=O)=O)ccc32)cc1	none
CC1C(=O)N2CCCc3cc(NC(=O)C(=O)NCC4(O)CCOc5ccccc54)cc1c32 (stereo unspecified)	none
CCn1cnc2c(-c3ccccc3)cn(CC(=O)Nc3cc(Cl)c(OC)cc3OC)c2c1=O	none
COc1ccc(Cc2nnc(C3CCN(CC(=O)NCc4ccccc4)CC3)s2)cc1	none
COc1cccc2cc(C(=O)NCCc3nc(-c4ccco4)cn3C)c(=O)oc12	none
CC1C(=O)N2CCCc3cc(NC(=O)C(=O)NCC(O)(c4ccccc4)C4CC4)cc1c32 (stereo unspecified)	GIRK2 act active
CCN(CCCNC(=O)CCCn1c(=O)[nH]c2ccsc2c1=O)c1cccc(C)c1	none
Cn1nnnc1SCC(=O)N1CCN(Cc2nnnn2-c2ccc(Cl)cc2)CC1	none
COc1ccc2ncc(C#N)c(N3CCC(C(=O)Nc4cc(OC)c(OC)c(OC)c4)CC3)c2c1	none
Cc1ccc(-c2ccc3nn(Cc4ccc(N5CCCC5=O)cc4)c(=O)n3n2)cc1C	none
O=C(NCc1ccc(F)c(Cl)c1)c1nnn(-c2ccccc2)c1-c1ccccn1	none
O=C(Cn1nc(-c2ccc(F)cc2)c2sc(N3CCCC3)nc2c1=O)N1CCCc2ccccc21	none
CCn1c(=O)c2c(nc3n(-c4ccc(OC)cc4OC)c(-c4ccccc4)cn23)n(C)c1=O	none
CCCn1c(=O)c2c(nc3n(-c4cc(OC)ccc4OC)c(-c4ccccc4)cn23)n(C)c1=O	none
Cc1cc(C)n(-c2ncc(NC(=O)Nc3ccc(Cl)c(C(F)(F)F)c3)cn2)n1	none
O=C(Cn1nc2nc(Nc3ccc(F)cc3)ccn2c1=O)NCC1CCCO1 (stereo unspecified)	none
N#Cc1ccc(Cl)cc1NC(=O)C(=O)NCC(c1cccs1)N1CCOCC1 (stereo unspecified)	none
Cc1ccc(Cn2c(=O)c3ccccc3n3c(CCC(=O)NC4CCN(Cc5ccccc5)CC4)nnc23)cc1	none
COCCCNC(=O)CSc1nc(-c2ccc(F)cc2)[nH]c1-c1ccc(F)cc1	GIRK2 act active
Cc1ccccc1NC(=O)N1CCN(c2nc(N3CCOCC3)nc(-n3ccnc3)n2)CC1	none
COCCCNC(=O)CSc1nc(-c2ccccc2)[nH]c1-c1ccc(OC)cc1	none
COc1coc(C(=O)Nc2ccc(Oc3ccccc3)cc2)cc1=O	GIRK2 act active
O=C(c1cccc(-n2cnnn2)c1)N1CCN(C(=O)C2CC2c2cccs2)CC1 (stereo unspecified)	none
Cc1ccc(NC(=O)C(=O)NCC(O)(c2ccccc2)C2CC2)cc1N1CCCC1=O (stereo unspecified)	none
CCc1ccccc1NC(=O)CSc1cc(-c2nc(C3CC3)no2)ccn1	none
O=C(NCCOc1ccc2nnc(-c3ccccc3)n2n1)c1ccc(-n2cccn2)nn1	none
O=S(=O)(c1ccc(OC(F)(F)F)cc1)N1CCC2(CC1)OCCS2	none
COc1coc(C(=O)NCc2ccccc2)cc1=O	none
CCOC(=O)c1c(S(=O)(=O)N2CCN(c3ccc(Cl)cc3)CC2)n[nH]c1C	none
COc1ccc2c(c1)c(CC(=O)NCCCCNC(=O)c1ccc([N+](=O)[O-])cc1)c(C)n2C(=O)c1ccc(Cl)cc1	none
COCCCNC(=O)CSc1nc(-c2ccc(OC)c(OC)c2)[nH]c1-c1ccc(F)cc1	none
O=C(Nc1cc(Cl)ccc1O)c1cnn2c1OCCC2	GIRK2 act active
Cc1ccc(Cl)cc1NC(=O)CSc1cc(N2CCN(c3ccccc3F)CC2)ncn1	none
N#Cc1ccc(Cl)cc1NC(=O)c1cnn2c1OCCC2	none
NC(=O)COc1ccc2c(=O)c(-c3ccc(Cl)cc3)c(C(F)(F)F)oc2c1	GIRK2 act active
CCOc1ccccc1N1CCN(S(=O)(=O)c2n[nH]c(C)c2C(=O)OC)CC1	none
Cc1c(C(=O)Nc2ccc(CC(=O)NC3CC3)cc2)cnn1-c1ccccc1	none
CN1CCN(c2ncc(NC(=O)Nc3ccc(Cl)c(C(F)(F)F)c3)cn2)CC1	GIRK2 act active
COc1cccc2cc(C(=O)NCCN3CCN(S(C)(=O)=O)CC3)c(=O)oc12	none
CC1CCc2c(sc3ncnc(SCC(=O)NCc4ccc5c(c4)OCO5)c23)C1 (stereo unspecified)	none
COc1ccc(CC(C)(O)CNC(=O)C(=O)NCCC2=CCCCC2)cc1 (stereo unspecified)	none
